The results in this text go back to PubChem BioAssay (NCATS).

Values joined by “and” are separate entries in the source; they are usually repeats but may differ in a detail not shown here. Equal values may be shown once. Records with an inconclusive call do not appear. Some compounds were tested as several samples or in several runs, with calls that do not always agree. Active and inactive are the calls of the source. Unless noted, the call rests on the fitted dose curve; in most records, active means well fitted curve in the direction sought with a large enough effect; inconclusive means small, poorly fitted or top-dose-only effect, or another doubt; inactive means no such curve, though single readings can be large; an effect the other way counts as inactive or inconclusive.

The nature of assay [1]: Cell Proliferation Assay Versus the ED40515 IL2 Independent ATL cell lines (AID 1053194; calls by dose curve). Conditions: ED40515 IL2-independent ATL cells. The method in brief: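 Log-phase ED40515 cells grown without IL-2, 1000 cells/well in phenol red-free RPMI with 5% FBS, exposed to drugs 48 h at 37C. Viability read as CellTiter-Glo luminescence after 15 min at RT; DMSO and 9.2 uM bortezomib as controls.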

Assay [2] can be described thus: Identifying Small Molecule Inhibitors of Pancreatic Cancer Stem Cells (SN12C, Adherent) (AID 1259358).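 Further: cell survival measured after 48 h of compound exposure.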 The method in brief:
(§1)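 Endpoint: ATP-based luminescence, 48 h drug exposure. Bortezomib at 9.2 uM final as full-kill control; DMSO vehicle as negative control; activity normalized between vehicle and cell-free wells.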

Assay [3] can be described thus: Identifying Small Molecule Inhibitors of Pancreatic Cancer Stem Cells (SN12C, Spheroid) (AID 1259360).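 Further: 100% = DMSO-treated cells and 0% = wells without cells.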 The following applies: Potency: SN12C spheroid viability. The method in brief: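 Pre-formed 14-day tumor spheroids or adherent cells dosed and incubated 48 h, 37C, 5% CO2. Viability assessed by CellTiter-Glo.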
The nature of assay [4]: Identifying Small Molecule Inhibitors of Pancreatic Cancer Stem Cells (A278, Adherent) (AID 1259361).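 Further: viability read after 48 h compound exposure; nearly all actives have a fitted effect of over 35% in size.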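 On viability (% of control): 100% = DMSO-treated cells and 0% = cell-free media-only wells.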 The method in brief: as §1
Assay [5] can be described thus: High-throughput drug toxicity screening in the BPDCN cell line Gen2.2 (AID 1224824; call rule not given here;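 further: cells exposed to compounds for 48 h before reading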). The following applies: Gen2.2 BPDCN cells; at 45.8 µM (top of the series) unless noted. The method in brief: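 Gen2.2 cells, 500 per well in phenol red-free RPMI with 10% FBS, exposed to compounds 48 h at 37 C, 5% CO2; viability by CellTiter-Glo luminescence. Percent activity scaled to DMSO (100%) and 9.2 uM bortezomib final (0%).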

Assay [6] is described as follows: High-throughput drug toxicity screening in the BPDCN cell line Cal-1 (AID 1224825; call rule not given here). The following applies: Cal-1 BPDCN cell viability, qHTS; at 45.8 µM (top of the series) unless noted. The method in brief:
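Cal-1 cells, 500 per well in phenol-red-free RPMI with 10% FBS, exposed to compounds for 48 hours at 37C, 5% CO2. Viability read by CellTiter-Glo luminescence; percent activity normalized to DMSO (100%) and 9.2 uM bortezomib final (0%).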
(In general: qHTS replaces the single test concentration by a dilution series.)

Assay [7] in a line: qHTS assay for measurement of the activity of small molecule inhibitors on Zika virus induced Caspase-3 activity in human iPSC derived neural progenitor cells (hNPCs) (AID 1224857). Further: nearly all actives have a fitted effect of over 65% in size. Further: potency means the concentration at half of the fitted maximal effect. The method in brief: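 Zika virus (2 FFU/cell) infection of human iPSC-derived NPCs, 6 h, following 1 h compound preincubation. Read-out: Caspase-Glo 3/7 luminescence.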
Assay [8] is described as follows: qHTS assay for measurement of the activity of small molecule inhibitors on Zika virus induced Caspase-3 activity in human astrocytoma cells (AID 1224859).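 Further: plate controls were ZIKV-infected untreated cells for no effect and uninfected cells for full effect.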 The method in brief:
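Caspase activation in ZIKV-infected SNB-19 cells (2 FFU/cell, 6 h) measured by Caspase-Glo 3/7 luminescence after 30 min RT; compound pre-incubated 1 h; normalised to uninfected and infected controls.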

Assay [9] can be described thus: qHTS Screen of the MIPE 4.0 Collection Against Ewings Sarcoma (RDES) (AID 1259252). Further: nearly all actives have a fitted effect of over 35% in size. Further: potency means the concentration at half of the fitted maximal effect. The method in brief:
(§2)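 Dose series incubated 48 h with cells in RPMI plus 5% FBS, glutamine and penicillin/streptomycin; cell viability then quantified via CellTiter-Glo.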

Assay [10] is described as follows: qHTS Screen of the MIPE 4.0 Collection Against Ewings Sarcoma (TC71) (AID 1259253). Further: nearly all actives have a fitted effect of over 40% in size. Further: potency means the concentration at half of the fitted maximal effect. The method in brief: as §2
A short description of assay [11]: qHTS Screen of the MIPE 4.0 Collection Against Ewings Sarcoma (EW8) (AID 1259255). Further: nearly all actives have a fitted effect of over 35% in size. Further: potency means the concentration at half of the fitted maximal effect.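 On viability: 100% = DMSO-treated cells and 0% = medium-only wells without cells.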 The method in brief:
as §2

Assay [12] can be described thus: qHTS Screen of the MIPE 4.0 Collection Against Ewings Sarcoma (TC32) (AID 1259256). Further: nearly all actives have a fitted effect of over 45% in size. Further: potency means the concentration at half of the fitted maximal effect. The method in brief: as §2
Assay [13] can be described thus: Identifying Small Molecule Inhibitors of Pancreatic Cancer Stem Cells (Panc1, Adherent) (AID 1259362).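 Further: compound exposure lasted 48 h before the viability read; plate controls were DMSO-treated cells for no effect and cell-free media wells for full effect.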 Conditions: Potency: viability. The method in brief:
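Luminescent ATP readout (CellTiter-Glo) quantifies surviving cells after a 48 h drug incubation. Normalization uses DMSO wells as no inhibition and media-only wells as full inhibition; bortezomib served as positive control.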

Assay [14] in a line: P-glycoprotein substrates identified in KB-8-5-11 adenocarcinoma cell line, qHTS therapeutic library screen (AID 1346987). Further: nearly all actives have a fitted effect of over 65% in size. Further: potency means the concentration at half of the fitted maximal effect. The method in brief:
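KB-8-5-11: colchicine-selected sub-line of KB-3-1 over-expressing P-gp; assay medium lacked colchicine. 72 h drug exposure at 37 degree C, CellTiter-Glo.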

A short description of assay [15]: qHTS assay to identify small molecule inhibitors of chordoma cells - UCH-1 (AID 1259355). Further: on the % scale 0 is the no-effect control and ±100 the full control effect; nearly all actives have a fitted effect of over 55% in size. The method in brief:
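Cells (800/well) were seeded and left overnight at 37 C, 5% CO2, then treated with drugs at 15 concentrations plus a combination mix of auranofin, camptothecin, doxorubicin, rubitecan and topotecan. Viability after 48hr was read by CellTiter-Glo luminescence.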

A short description of assay [16]: P-glycoprotein substrates identified in KB-3-1 adenocarcinoma cell line, qHTS therapeutic library screen (AID 1346986). Further: nearly all actives have a fitted effect of over 60% in size. The method in brief:
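Compounds were tested in dose-response against KB-3-1 and KB-8-5-11 cells at 37 degree C for 72 h, and viability was measured by luminescence. AC50 values came from curve fitting with class-based activity calls.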

The nature of assay [17]: Natriuretic polypeptide receptor (hNpr1) antagonism - Pilot counterscreen GloSensor control cell line (AID 1347045; calls by dose curve; further: on the % scale 0 is the no-effect control and ±100 the full control effect). The method in brief:
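HEK293 cells carrying the GloSensor cGMP sensor (GIP/pGS-40F) were loaded with 2% GloSensor reagent for 2 h, exposed to compounds for 30 min, and then stimulated with 50 uM sodium nitroprusside for 20 min at room temperature.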
On the technique in general: Counterscreens check selectivity or assay interference.

With `C[C@@H]1C[C@H]2[C@@H]3CCC4=CC(=O)C=C[C@]4(C)C3(F)[C@@H](O)C[C@]2(C)[C@@]1(O)C(=O)CO` (some centres not stated), the Potency in [1] is 20.9 µM (active). Also, the Potency entry in assay [2] and in assay [3] was “inactive” each time. In addition, the IC50 (viability decrease) in [4] was 23.5 µM (active).
As to `O=S(=O)(N=Cc1c(O)ccc2ccccc12)c1cccs1`, the cell viability, % of control (lower = more cytotoxic) in assay [5] worked out at 98%. In [6], this molecule displayed a viability (% of control) of 45.4%. Besides, the Potency result in assay [7], in assay [8], in assay [2], in assay [3], in assay [13] and in assay [14] was “inactive” throughout. Moreover, the Potency is 0.105 µM (active) in [9], 1.66 µM (active) in [10], 7.43 µM (active) in assay [11] and 0.372 µM (active) in assay [12]. Further, the IC50 (viability decrease) entry in assay [4] was “inactive”.
For `COc1ccccc1[C@H](c1cccc2ccccc12)[C@@](C)(C#N)C(=O)N1CCC(c2cccc(C(F)(F)F)c2)CC1`, in assay [5], the cell viability, % of control (lower = more cytotoxic) was determined as 2.69%. Besides, the viability (% of control) in assay [6] worked out at 10.6%. The Potency entry in assay [7], in assay [8], in [2], in assay [3] and in [13] was “inactive” in each case. Further, the Potency was 13.2 µM (active) in [9], 10.5 µM (active) in assay [10], 6.62 µM (active) in assay [11] and 13.2 µM (active) in assay [12]. Moreover, the IC50 (viability decrease) in assay [4] is 6.62 µM (active).
Turning to `CN1CCN(CCCN2c3ccccc3Sc3ccc(C(F)(F)F)cc32)CC1`, the cell viability, % of control (lower = more cytotoxic) in assay [5] was found to be 55.3%. Besides, in assay [6], the viability (% of control) was determined as 77.3%. The Potency result in assay [7], in assay [8], in assay [15], in assay [16] and in assay [14] was “inactive” throughout. Besides, the Potency in assay [9] was 10.5 µM (active); in assay [11], 23.5 µM (active); in assay [12], 14.8 µM (active).
On to `NC(N)=NC(=O)c1nc(Cl)c(N)nc1N`, for which, in assay [5], the cell viability, % of control (lower = more cytotoxic) was determined as 12.8%. In assay [6], the viability (% of control) is 23.5%. The Potency result in assay [7], in [8], in [9], in assay [10], in assay [11] and in [12] was “inactive” in each case. Further, the Potency result in [15] and in [16] was “inactive” in each case. In assay [14], the Potency is 25.9 µM (active). In [17], the result was inactive.
As to `NNCCc1ccccc1`, the cell viability, % of control (lower = more cytotoxic) in [5] was found to be 133%. The same molecule returned a viability (% of control) in assay [6] of 10.4%. For the same molecule, the Potency entry was “inactive and 26.4 µM (active)” in assay [7]; 8.33 µM (active) in [9]; 20.9 µM (active) in assay [10]; 9.35 µM (active) in assay [11]; 11.8 µM (active) in [12]. Further, the Potency result in assay [8], in [15] and in assay [14] was “inactive” in each case.
In the case of `NCCCC(N)(C(=O)O)C(F)F` (configuration not stated), the cell viability, % of control (lower = more cytotoxic) in assay [5] came to 77.2%. Besides, the viability (% of control) in assay [6] came out at 47.4%. The Potency result in [7], in [8], in assay [9], in assay [10], in assay [11] and in [12] was “inactive” throughout. For the same molecule, the Potency entry in assay [15] and in assay [14] was “inactive” in each case. Moreover, the call in assay [17] was inactive.
